The sample as a whole holds a higher share of the strongest signals than the screen did.
Columns and labels:
Assay in all cases: glycan array binding signal (z-score within array); higher = stronger binding
Conditions in all cases: glycan notation: IUPAC condensed, linker removed
[1] = biological target: Fuc(a1-2)Gal(b1-3)GalNAc(a1-3)[Fuc(a1-2)]Gal(b1-4)Glc
Outline: (§1)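 Columns mapping to the same glycan were averaged after glycan names were converted to IUPAC-condensed notation. The data come from 3228 arrays in the Consortium for Functional Glycomics database, limited to those with an available protein sequence. Binding is reported as a within-array Z-score averaged across arrays of one protein sequence and across linkers.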

[2] = biological target: Fuc(a1-2)Gal(b1-3)GlcNAc(b1-2)Man(a1-3)[Fuc(a1-2)Gal(b1-3)GlcNAc(b1-2)Man(a1-6)]Man(b1-4)GlcNAc(b1-4)GlcNAc
Outline: as §1

[3] = biological target: Fuc(a1-2)Gal(b1-4)Glc6S
Outline: as §1

[4] = biological target: Fuc(a1-2)Gal(b1-4)GlcNAc6S
Outline: as §1

[5] = biological target: Fuc(a1-2)[Gal(a1-3)]Gal(b1-3)GlcNAc
Outline: as §1

[6] = biological target: Fuc(a1-2)[Gal(a1-3)]Gal(b1-3)GlcNAc(b1-6)GalNAc
Outline: as §1

[7] = biological target: Fuc(a1-2)[Gal(a1-3)]Gal(b1-4)GlcNAc(b1-2)Man(a1-3)[Fuc(a1-2)[Gal(a1-3)]Gal(b1-4)GlcNAc(b1-2)Man(a1-6)]Man(b1-4)GlcNAc(b1-4)GlcNAc
Outline: as §1

[8] = biological target: Fuc(a1-2)[GalNAc(a1-3)]Gal
Outline: as §1

[9] = biological target: Fuc(a1-2)[GalNAc(a1-3)]Gal(b1-4)GlcNAc(b1-3)GalNAc
Outline: as §1

[10] = biological target: Gal(a1-3)Gal(b1-3)GlcNAc(b1-2)Man(a1-3)[Gal(a1-3)Gal(b1-3)GlcNAc(b1-2)Man(a1-6)]Man(b1-4)GlcNAc(b1-4)GlcNAc
Outline: as §1

[11] = biological target: Gal(a1-4)Gal(b1-4)GlcNAc(b1-3)Gal(b1-4)Glc
Outline: as §1

[12] = biological target: Gal(b1-3)GalNAc(b1-3)Gal
Outline: as §1

[13] = biological target: Gal(b1-3)GlcNAc(b1-3)Gal(b1-4)GlcNAc
Outline: as §1

[14] = biological target: Gal(b1-3)GlcNAc(b1-3)Gal(b1-4)GlcNAc(b1-2)[Gal(b1-3)GlcNAc(b1-3)Gal(b1-4)GlcNAc(b1-6)]Man(a1-6)[Gal(b1-3)GlcNAc(b1-3)Gal(b1-4)GlcNAc(b1-2)Man(a1-3)]Man(b1-4)GlcNAc(b1-4)[Fuc(a1-6)]GlcNAc
Outline: as §1

[15] = biological target: Gal(b1-3)[Fuc(a1-4)]GlcNAc(b1-3)Gal(b1-3)[Fuc(a1-4)]GlcNAc
Outline: as §1

[16] = biological target: Gal(b1-4)GlcNAc(b1-2)[Gal(b1-4)GlcNAc(b1-6)]Man(a1-6)[GlcNAc(b1-4)][Gal(b1-4)GlcNAc(b1-2)[Gal(b1-4)GlcNAc(b1-4)]Man(a1-3)]Man(b1-4)GlcNAc(b1-4)[Fuc(a1-6)]GlcNAc
Outline: as §1

[17] = biological target: Gal(b1-4)GlcNAc(b1-3)Gal(b1-4)GlcNAc(b1-3)Gal(b1-4)GlcNAc(b1-2)Man(a1-3)[Gal(b1-4)GlcNAc(b1-3)Gal(b1-4)GlcNAc(b1-3)Gal(b1-4)GlcNAc(b1-2)Man(a1-6)]Man(b1-4)GlcNAc(b1-4)GlcNAc
Outline: as §1

[18] = biological target: Gal(b1-4)GlcNAc(b1-3)Gal(b1-4)GlcNAc(b1-3)Gal(b1-4)GlcNAc(b1-3)Gal(b1-4)GlcNAc(b1-2)Man(a1-3)[Gal(b1-4)GlcNAc(b1-3)Gal(b1-4)GlcNAc(b1-3)Gal(b1-4)GlcNAc(b1-3)Gal(b1-4)GlcNAc(b1-2)Man(a1-6)]Man(b1-4)GlcNAc(b1-4)[Fuc(a1-6)]GlcNAc
Outline: as §1

[19] = biological target: Gal(b1-4)GlcNAc(b1-3)Gal(b1-4)GlcNAc(b1-3)[Gal(b1-4)GlcNAc(b1-3)Gal(b1-4)GlcNAc(b1-6)]GalNAc
Outline: as §1

[20] = biological target: Gal(b1-4)GlcNAc(b1-3)[Fuc(a1-3)GlcNAc(b1-6)]Gal(b1-4)Glc
Outline: as §1

[21] = biological target: Gal3S(b1-3)[Fuc(a1-4)]GlcNAc
Outline: as §1

[22] = biological target: Gal6P(b1-4)GlcNAc
Outline: as §1

[23] = biological target: GalNAc(b1-3)Gal(a1-4)Gal(b1-4)GlcNAc(b1-3)Gal(b1-4)Glc
Outline: as §1

[24] = biological target: GalNAc(b1-3)GalNAc
Outline: as §1

[25] = biological target: GlcNAc(a1-4)Gal(b1-4)GlcNAc
Outline: as §1

[26] = biological target: GlcNAc(a1-4)Gal(b1-4)GlcNAc(b1-3)Gal(b1-4)Glc
Outline: as §1

[27] = biological target: GlcNAc(a1-4)Gal(b1-4)GlcNAc(b1-3)Gal(b1-4)GlcNAc
Outline: as §1

[28] = biological target: GlcNAc(a1-4)Gal(b1-4)GlcNAc(b1-3)Gal(b1-4)GlcNAc(b1-3)Gal(b1-4)GlcNAc
Outline: as §1

[29] = biological target: GlcNAc(b1-2)[GlcNAc(b1-6)]Man(a1-6)[GlcNAc(b1-4)][GlcNAc(b1-2)Man(a1-3)]Man(b1-4)GlcNAc(b1-4)GlcNAc
Outline: as §1

[30] = biological target: GlcNAc(b1-3)Gal(b1-4)GlcNAc(b1-3)Gal(b1-4)GlcNAc(b1-2)Man(a1-3)[GlcNAc(b1-3)Gal(b1-4)GlcNAc(b1-3)Gal(b1-4)GlcNAc(b1-2)Man(a1-6)]Man(b1-4)GlcNAc(b1-4)[Fuc(a1-6)]GlcNAc
Outline: as §1

[31] = biological target: GlcNAc(b1-3)Gal(b1-4)GlcNAc(b1-3)Gal(b1-4)GlcNAc(b1-3)GalNAc
Outline: as §1

[32] = biological target: GlcNAc(b1-4)[GlcNAc(b1-6)]GalNAc
Outline: as §1

[33] = biological target: GlcNAc(b1-6)GalNAc
Outline: as §1

[34] = biological target: Man(a1-2)Man(a1-6)[Man(a1-3)]Man(a1-6)[Man(a1-2)Man(a1-2)Man(a1-3)]Man
Outline: as §1

[35] = biological target: Man(b1-4)GlcNAc
Outline: as §1

[36] = biological target: Neu5Ac(a2-3)Gal(b1-3)GlcNAc(b1-2)Man(a1-3)[GlcNAc(b1-4)][Neu5Ac(a2-3)Gal(b1-3)GlcNAc(b1-2)Man(a1-6)]Man(b1-4)GlcNAc(b1-4)GlcNAc
Outline: as §1

[37] = biological target: Neu5Ac(a2-3)Gal(b1-4)GlcNAc(b1-2)Man(a1-3)[Neu5Ac(a2-3)Gal(b1-4)GlcNAc(b1-2)Man(a1-6)]Man(b1-4)GlcNAc(b1-4)GlcNAc
Outline: as §1

[38] = biological target: Neu5Ac(a2-3)Gal(b1-4)GlcNAc(b1-3)Gal(b1-4)GlcNAc(b1-3)Gal(b1-4)GlcNAc(b1-2)Man(a1-3)[Neu5Ac(a2-3)Gal(b1-4)GlcNAc(b1-3)Gal(b1-4)GlcNAc(b1-3)Gal(b1-4)GlcNAc(b1-2)Man(a1-6)]GalNAc
Outline: as §1

[39] = biological target: Neu5Ac(a2-3)Gal(b1-4)GlcNAc(b1-6)GalNAc
Outline: as §1

[40] = biological target: Neu5Ac(a2-3)[GalNAc(b1-4)]Gal(b1-4)Glc
Outline: as §1

[41] = biological target: Neu5Ac(a2-6)Gal(b1-4)GlcNAc(b1-2)Man(a1-3)Man(b1-4)GlcNAc(b1-4)GlcNAc
Outline: as §1

[42] = biological target: Neu5Ac(a2-6)Gal(b1-4)GlcNAc(b1-2)Man(a1-3)[Neu5Ac(a2-3)Gal(b1-4)GlcNAc(b1-2)Man(a1-6)]Man(b1-4)GlcNAc(b1-4)GlcNAc
Outline: as §1

[43] = biological target: Neu5Ac(a2-6)Gal(b1-4)GlcNAc(b1-3)Gal(b1-4)GlcNAc(b1-3)Gal(b1-4)GlcNAc(b1-2)Man(a1-3)[Neu5Ac(a2-6)Gal(b1-4)GlcNAc(b1-3)Gal(b1-4)GlcNAc(b1-3)Gal(b1-4)GlcNAc(b1-2)Man(a1-6)]GalNAc
Outline: as §1

[44] = biological target: Neu5Ac(a2-6)Gal(b1-4)GlcNAc(b1-6)[Gal(b1-3)GlcNAc(b1-3)]Gal(b1-4)Glc
Outline: as §1

[45] = biological target: Neu5Ac(a2-6)GlcNAc(b1-4)GlcNAc
Outline: as §1

[46] = biological target: Neu5Ac(a2-8)Neu5Ac(a2-3)Gal(b1-3)GalNAc(b1-4)[Neu5Ac(a2-3)]Gal(b1-4)Glc
Outline: as §1

[47] = biological target: Neu5Ac(a2-8)Neu5Ac(a2-3)[Gal(b1-3)GalNAc(b1-4)]Gal(b1-4)Glc
Outline: as §1

B1: AFL6 (Aspergillus fumigatus), Q4WKJ1 (protein)
chain: MSFHLTAEDIRIEDGHRLVARLRNADGDLQDASIDLNTCLGNDNGHFQWDGVDFSHSAQDVHFAIEGGGQVPVLRAQLANQDGEFQDADVNLSERIENINGEFVFH
glycan array binding signal (z-score) [1]: -0.421
glycan array binding signal (z-score) [2]: 2.45
glycan array binding signal (z-score) [3]: -0.234
glycan array binding signal (z-score) [4]: -0.334
glycan array binding signal (z-score) [5]: -0.417
glycan array binding signal (z-score) [6]: -0.178
glycan array binding signal (z-score) [7]: 0.717
glycan array binding signal (z-score) [8]: 0.228
glycan array binding signal (z-score) [9]: -0.656
glycan array binding signal (z-score) [10]: 0.406
glycan array binding signal (z-score) [11]: 0.039
glycan array binding signal (z-score) [12]: -0.263
glycan array binding signal (z-score) [13]: -0.706
glycan array binding signal (z-score) [14]: 1.91
glycan array binding signal (z-score) [15]: -0.509
glycan array binding signal (z-score) [16]: -0.245
glycan array binding signal (z-score) [17]: 2.41
glycan array binding signal (z-score) [18]: 2.99
glycan array binding signal (z-score) [19]: 4.09
glycan array binding signal (z-score) [20]: -0.272
glycan array binding signal (z-score) [21]: -0.44
glycan array binding signal (z-score) [22]: -0.655
glycan array binding signal (z-score) [23]: -0.055
glycan array binding signal (z-score) [24]: -0.414
glycan array binding signal (z-score) [25]: 2.64
glycan array binding signal (z-score) [26]: 2.89
glycan array binding signal (z-score) [27]: 3.58
glycan array binding signal (z-score) [28]: 3.77
glycan array binding signal (z-score) [29]: -0.56
glycan array binding signal (z-score) [30]: 2.48
glycan array binding signal (z-score) [31]: -0.176
glycan array binding signal (z-score) [32]: -0.154
glycan array binding signal (z-score) [33]: -0.476
glycan array binding signal (z-score) [34]: -0.466
glycan array binding signal (z-score) [35]: -0.133
glycan array binding signal (z-score) [36]: -0.296
glycan array binding signal (z-score) [37]: 0.029
glycan array binding signal (z-score) [38]: 4.83
glycan array binding signal (z-score) [39]: 0.04
glycan array binding signal (z-score) [40]: 0.054
glycan array binding signal (z-score) [41]: 0.065
glycan array binding signal (z-score) [42]: -0.35
glycan array binding signal (z-score) [43]: 3.09
glycan array binding signal (z-score) [44]: 0.854
glycan array binding signal (z-score) [45]: -0.135
glycan array binding signal (z-score) [46]: -0.5
glycan array binding signal (z-score) [47]: -0.306

Reference: the supplement of paper PMC8728848
